We go through 6 compounds from PubChem BioAssay (NCATS).

Results filed as inconclusive are left out. Active and inactive are the calls of the source. Unless noted, calls come from the whole dose curve.

The target of test [1] is Nuclear receptor subfamily 1 group I member 3 (Homo sapiens) (UniProt Q14994). Description: Primary qHTS for antagonist of constitutive androstane receptor (CAR) against the NCATS DSHEA and TCM libraries (AID 1794836; active = well fitted curve in the direction sought with a large enough effect; an effect the other way counts as inactive or inconclusive;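 note: HepG2 cells stably expressing hCAR with CYP2B6 luciferase reporter stimulated by CITCO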). Put shortly:
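HepG2-CYP2B6-hCAR cells, attached 5 h, given compounds plus CITCO agonist […], incubated 24 h at 37 C. Luciferase luminescence read, multiplexed with CellTiter-Fluor viability (Ex/Em 405/540 nm).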

The nature of test [2]: KB-8-5-11 P-gp reporter qHTS against the NCATS DSHEA and TCM libraries (AID 1919977; active = well fitted curve in the direction sought with a large enough effect; an effect the other way counts as inactive or inconclusive; note: 0% is about no effect). Put shortly:
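Viability of drug-resistant KB-8-5-11 cells is measured by CellTiter-Glo luminescence following roughly 72 h treatment at 37C. Substances were titrated, with bortezomib as intraplate control.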

Test [3] concerns the target Phospholipid hydroperoxide glutathione peroxidase GPX4 (Homo sapiens) (UniProt P36969). Description: Primary qHTS Assay for Inhibitors of Recombinant Selenoprotein Glutathione Peroxidase 4 (GPX4) (AID 1845192; active = well fitted curve in the direction sought with a large enough effect; an effect the other way counts as inactive or inconclusive; note: % is set by controls: 0 for no effect and ±100 for the full control effect; nearly all actives have a fitted effect of over 65% in size). Put shortly: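 Steps: GPX4 plus compound, 30 min RT; add GR/GSH/NADPH master mix; start with cumene hydroperoxide; read 340/450 nm fluorescence at 0 and 15 min. Finals were 200 nM GPX4, 1 mM GSH, 0.5 mM CHP, 0.5 mM NADPH, 100 nM GR.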

A short description of test [4]: Primary qHTS for inhibitors of SARS-S pseudo-typed particle cell entry (AID 1479145). Note: % is set by controls: 0 for no effect and ±100 for the full control effect; nearly all actives have a fitted effect of over 45% in size. To be noted: outcome: dose series up to 57.1 µM unless noted.
Test [5] can be described thus: Primary qHTS for Huh7 cytotoxicity: counterscreen for inhibitors of MERS-S pseudotyped particle cell entry (AID 1479147). Note: % is set by controls: 0 for no effect and ±100 for the full control effect. To be noted: outcome: dose series up to 57.1 µM unless noted.
Test [6] can be described thus: Primary qHTS for Vero E6 cytotoxicity: counterscreen for inhibitors of SARS-S pseudo-typed particle cell entry (AID 1479150). To be noted: outcome: dose series up to 57.1 µM unless noted.
The nature of test [7]: Confirmatory qHTS to identify inhibitors of SARS-CoV-2 cell entry (AID 1645844). Note: potency is the fitted concentration of half-maximal effect; nearly all actives have a fitted effect of over 45% in size. The essentials:
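HEK293-ACE2, overnight seeding; cpd 1 h, 37C/5% CO2; + SARS-CoV-2-S MLV PP (Wuhan-Hu-1, ΔC19); 48 h; Bright-Glo luminescence. Data normalised to S PP and bald PP wells.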

Test [8] can be described thus: VSVG counterscreen qHTS to identify inhibitors of SARS-CoV-2 cell entry (AID 1645847). Note: potency is the fitted concentration of half-maximal effect; nearly all actives have a fitted effect of over 65% in size. Put shortly:
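Entry of VSV-G pseudotyped particles into human ACE2-expressing HEK293 cells was measured by luciferase luminescence 48 h after infection, with compound added 1 h beforehand.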

A short description of test [9]: Cytotoxicity counterscreen for inhibitors of SARS-CoV-2 cell entry (AID 1645845). Note: nearly all actives have a fitted effect of over 50% in size. To be noted: outcome: dose series up to 57.1 µM unless noted. The essentials:
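Counterscreen run in the same HEK293-ACE2 line as the pseudotyped-particle entry assay, without particles. Viability after 48 h at 37 C was read as ATP luminescence, scaled between cell-containing and cell-free wells.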

Test [10] in a line: Primary qHTS to identify inhibitors of SARS-CoV-2 cell entry (AID 1645846). Note: nearly all actives have a fitted effect of over 45% in size. To be noted: SARS-CoV-2 pseudovirus cell entry assay, luminescence; activity change, negative = inhibition: at 57.1 µM (top of the series) unless noted. Put shortly: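 Using luciferase-reporting pseudoviruses carrying Wuhan-Hu-1 spike, the screen tracks entry into stably ACE2-expressing cells over 48 hr. Activity is expressed relative to spike particles versus particles lacking any fusion protein.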

Sequence of Nuclear receptor subfamily 1 group I member 3 (Homo sapiens) (Q14994 whole entry, looked up): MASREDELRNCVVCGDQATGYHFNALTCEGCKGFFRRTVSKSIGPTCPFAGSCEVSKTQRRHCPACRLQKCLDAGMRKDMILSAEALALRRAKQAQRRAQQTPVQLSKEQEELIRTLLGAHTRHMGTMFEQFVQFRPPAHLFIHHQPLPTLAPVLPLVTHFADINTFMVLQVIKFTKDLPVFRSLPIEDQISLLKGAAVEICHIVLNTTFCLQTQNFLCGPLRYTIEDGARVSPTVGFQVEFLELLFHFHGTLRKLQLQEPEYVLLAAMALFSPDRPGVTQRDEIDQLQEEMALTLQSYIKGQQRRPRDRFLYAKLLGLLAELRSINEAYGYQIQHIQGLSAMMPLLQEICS
Sequence of Phospholipid hydroperoxide glutathione peroxidase GPX4 (Homo sapiens) (P36969 whole entry, looked up): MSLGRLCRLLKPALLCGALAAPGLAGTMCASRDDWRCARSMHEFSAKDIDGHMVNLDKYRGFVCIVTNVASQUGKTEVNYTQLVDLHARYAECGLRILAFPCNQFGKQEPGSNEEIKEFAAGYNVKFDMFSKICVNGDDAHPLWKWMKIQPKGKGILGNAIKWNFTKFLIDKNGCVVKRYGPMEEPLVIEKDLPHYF

Consider `CC/C=C\C/C=C\C/C=C\C/C=C\C/C=C\C/C=C\CCC(=O)O`, for which the Potency result in test [1] and in [2] was “inactive” throughout.

In the case of `CCCCCC/C=C\CCCCCCCC(=O)O`, the Potency entry in test [1] was “inactive”.

With `C=C[C@H]1CN2CC[C@H]1C[C@H]2[C@H](O)c1ccnc2ccccc12`, in [3], the Potency result is “inactive”.

Turning to `CC/C=C\C/C=C\C/C=C\C/C=C\C/C=C\CCCC(=O)O`, the Potency entry in [2] was “inactive”.

`C=C1C/C(=C\C=C2/CCC[C@]3(C)[C@@H]([C@H](C)/C=C/C(C)C(C)C)CC[C@@H]23)[C@@H](O)C[C@@H]1O` (stereo not given in full): the Potency entry in test [4], in test [5] and in [6] was “inactive” each time. Moreover, the Potency was 541 nM (active) in [7] and 429 nM (active) in test [8].

Consider `COc1ccc(C=CC(=O)O)cc1`, for which the Potency result in test [4], in test [5], in test [6] and in test [9] was “inactive” each time. Moreover, in [10], the activity change, negative = inhibition is -10.2%.
